SK-BR-3 tox 24h: SK-BR-3 proliferation inhibitors, primary screen, cell-based, human, 24 h; viability, % at 10 µM; hit rate 0.47% among 41,000; SK-BR-3 viability, CellTiter-Glo ATP luminescence; active compounds read low;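 active = viability at or below the median of all test compounds minus 3 SD, in both replicates if run twice, cut at about 45% in these data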;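 also: 100% = median untreated cell wells and 0% = median positive control drug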
Cdc25B block: inhibitors of Cdc25B phosphatase catalytic domain, primary screen, biochemical, OMFP fluorescence. AID 368, 2006. recombinant Cdc25B, OMFP fluorescence Ex485/Em525. M-phase inducer phosphatase 2 (Homo sapiens), P30305. inhibition, %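 (compounds tested at 10 µM final in the well)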. hit rate 0.1% among 65,000; in the data active = inhibition above about 50%
PKA inh: inhibitors of human PKA kinase activity, primary screen, biochemical, ATP-depletion luminescence, Kemptide substrate. cAMP-dependent protein kinase catalytic subunit alpha (Homo sapiens), P17612. PKA Kemptide phosphorylation, Kinase-Glo ATP luminescence. inhibition, % at 6 µM. hit rate 0.1% among 65,000. AID 524, 2006;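 active = inhibition above the screen-wide mean inhibition plus 3 SD, cut at about 21% in these data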
ROCK2 blocker: inhibitors of human ROCK2 kinase, primary screen, biochemical, high-throughput, luminescence; Rho-associated protein kinase 2 (Homo sapiens), O75116; purified ROCK2, Kinase-Glo ATP depletion luminescence; inhibition, % at 6 µM; hit rate 0.35% among 60,000; AID 604, 2007;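 active = inhibition above the screen-wide mean inhibition plus 3 SD, cut at about 18% in these data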;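 also: plate controls were DMSO wells for no effect and Y-27632 control wells after no-enzyme background subtraction for full effect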
Hsp90 inh: tumor Hsp90 inhibitors, primary screen, cell lysate, fluorescence polarization, NCI-N417 lysate. Cy3B-geldanamycin FP displacement. AID 429, 2006. hit rate 0.35% among 64,000. Heat shock protein HSP 90-alpha (Homo sapiens), P07900. inhibition, % at 30 µM;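 active = inhibition above 50%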;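 also: 0% = tracer plus lysate wells and 100% = tracer alone without lysate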
MKP-1 inh: MKP-1 phosphatase inhibitors, primary screen, biochemical, in vitro; inhibition, %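 (compounds tested at a single concentration somewhere between 10 and 100 µM)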; recombinant MKP-1, OMFP hydrolysis fluorescence; hit rate 0.15% among 65,000; AID 374, 2006; Dual specificity protein phosphatase 1 (Homo sapiens), P28562;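 active = inhibition above about 50%, limit read from the data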;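 also: 0% = DMSO max control wells and 100% = wells with enzyme stopped by NaOH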
Target sequence (P28562 whole entry, looked up): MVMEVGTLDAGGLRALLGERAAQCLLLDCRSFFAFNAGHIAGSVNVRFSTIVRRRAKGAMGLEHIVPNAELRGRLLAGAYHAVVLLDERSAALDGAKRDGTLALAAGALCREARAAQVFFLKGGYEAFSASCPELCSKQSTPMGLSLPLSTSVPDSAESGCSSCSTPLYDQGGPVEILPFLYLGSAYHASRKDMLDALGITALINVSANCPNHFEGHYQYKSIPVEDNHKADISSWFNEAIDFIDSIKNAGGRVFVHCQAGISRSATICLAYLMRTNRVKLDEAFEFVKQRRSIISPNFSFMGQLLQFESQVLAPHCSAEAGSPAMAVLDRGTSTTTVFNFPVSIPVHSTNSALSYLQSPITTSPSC
Redox H2O2 0p5DTT: redox cycling H2O2 generation, 0.5 mM DTT, dose response, artefact control, biochemical, Cdc25B catalytic domain | shares compounds with Cdc25B block | cell-free redox cycling H2O2 generation | EC50, µM | hit rate 50% among 30 | AID 682, 2007; in the data active = EC50 below about 30 µM
Redox H2O2 1DTT: redox cycling H2O2 generation, 1 mM DTT, dose response, artefact control, biochemical, 1.0 mM DTT, Cdc25B catalytic domain | shares compounds with Cdc25B block | cell-free redox cycling H2O2 generation | EC50, µM | 30 tested, under 10 active; in the data active = EC50 below about 50 µM
Redox cycler: redox cycling hydrogen peroxide production, dose response, artefact control, biochemical, probe assessment; 60 tested, under 10 active; AID 672, 2007; EC50, µM; shares compounds with MKP-1 inh; Redox cycling H2O2 generation, DTT, phenol red/HRP; call rule not given here
Numbers without * were called inactive; nt = no result shown. The list is not random: actives were taken first. Their share in the collection is about 1%.

SMILES | SK-BR-3 tox 24h | Cdc25B block | PKA inh | ROCK2 blocker | Hsp90 inh | MKP-1 inh | others
CCNC(=O)c1ccccc1NC(=O)c1cccc(S(=O)(=O)N2CCC(C)CC2)c1 | 57 | 2 | 10 | 6 | -5 | -1
O=C1CC(Sc2nnc(-c3ccccc3)o2)C(=O)N1c1ccccc1 (stereo unspecified) | 114 | -1 | 0 | 4 | -1 | 2
N=c1n(CCN2CCCCC2)c2ccccc2n1CC(O)c1cccc(Br)c1 (stereo unspecified) | 44* | -25 | 11 | 12 | -1 | 2
O=C(Nc1ccc(N2CCOCC2)cc1)Nc1ccc2nc(-c3ccco3)c(-c3ccco3)nc2c1 | 76 | 9 | 4 | 42* | -6 | 37
Cc1cc2ccccc2c(=O)n1CC(=O)N1CCN(c2cccc(Cl)c2)CC1 | 29* | -11 | 9 | 6 | 3 | 13
CN1CCN(c2nc(-c3cccs3)cc(C(F)(F)F)n2)CC1 | 75 | -10 | 9 | nt | nt | 7
Oc1ccc(C2CNCc3sccc32)cc1O (stereo unspecified) | nt | nt | nt | nt | 58* | nt
O=C(CSc1nnc(Cc2cc(=O)[nH]c(=O)[nH]2)n1-c1ccccc1)NCC1CCCO1 (stereo unspecified) | 89 | 5 | 12 | 6 | 89* | 0
Oc1ccc(C2CNCCc3c2cc(O)c(O)c3Cl)cc1 (stereo unspecified) | nt | nt | nt | nt | 75* | nt
Fc1ccccc1N1CCN(c2ncnc3[nH]ncc23)CC1 | nt | 0 | 28* | 14 | -3 | 15
O=C(O)CCN1C(=O)c2ccccc2C1=O | 88 | 3 | 4 | 4 | -3 | -5
O=c1[nH]c(Nc2ccccc2)cc2ccccc12 | 91 | 85* | 3 | -1 | 28 | 21 | Redox H2O2 0p5DTT=>50;Redox H2O2 1DTT=>50
CC(=O)Nc1ccc(S(=O)(=O)N(C)S(=O)(=O)c2ccc(F)cc2)cc1 | nt | -15 | 6 | 6 | 2 | 22
N#Cc1c(N2CCCC2)nc(N)c2c(N)nc(N3CCCC3)cc12 | nt | 101* | 14 | 8 | 77* | 76* | Redox H2O2 0p5DTT=13*;Redox H2O2 1DTT=27*;Redox cycler=>50
O=C1CC(c2ccco2)Cc2nc(NCC3CCCO3)ncc21 (stereo unspecified) | 99 | 4 | 8 | 4 | -2 | -10
COc1ccc(-c2nc(-c3ccccc3OC)no2)cc1OC | 67 | -7 | 11 | 13 | -5 | -10
CCC(C)(C)n1nnnc1C(c1ccc2ncccc2c1)N1CCN(c2nc3ccccc3s2)CC1 (stereo unspecified) | 78 | -6 | 8 | 4 | -1 | 35
COc1ccccc1NC(=O)CSc1nnc(-c2ccncc2)n1CC1CCCO1 (stereo unspecified) | 109 | -10 | 6 | 9 | 0 | -7
CCN(CC)c1ccc2cc(C(=O)Nc3ccccn3)c(=O)oc2c1 | 88 | -25 | 0 | -10 | 8 | -6
COc1ccccc1-c1nnc2n1N=C(c1ccc(O)c(O)c1)CS2 | 78 | -8 | 1 | -13 | 65* | -1
Cc1cc(C)nc(-n2nc(C)c(C3(O)C(=O)Nc4ccccc43)c2N)n1 (stereo unspecified) | 79 | -8 | 8 | nt | nt | 9
CCn1c(CSc2nnc3ccccn23)nc2cc(C(=O)O)ccc21 | nt | -13 | 5 | 5 | 138* | -7
CCOC(=O)c1cnc(SC2CCc3ccccc3C2=O)nc1N (stereo unspecified) | 92 | 7 | 10 | 7 | 56* | -6
N#CC1=C(N)Oc2cc(O)ccc2C1c1cccs1 (stereo unspecified) | 90 | 11 | 0 | 4 | -4 | -3
Cc1ccc(NC(=O)CSCC(=O)O)c(C)c1 | nt | -3 | 4 | 11 | 1 | -9
SMILES | SK-BR-3 tox 24h | Cdc25B block | PKA inh | ROCK2 blocker | Hsp90 inh | MKP-1 inh | others
O=c1nccc(NCc2ccco2)[nH]1 | 112 | -7 | -3 | -1 | -1 | -20
Cc1nn(Cc2ccccc2)c(C)c1NC(=O)CSc1nc2sc3c(c2c(=O)n1C)CCC3 | 90 | -6 | 8 | 7 | -6 | 50*
Cc1cc(C(=O)NCC2CCCO2)n(-c2ccccc2)n1 (stereo unspecified) | nt | 12 | -13 | -9 | 0 | 17
COc1ccc(N2CCN(CC(=O)Nc3ccc(-n4cnnn4)cc3)CC2)cc1 | 68 | -2 | 8 | 7 | 1 | 8
Cc1c(C)n(C)c2ccc(C(=O)NCc3cccs3)cc12 | nt | -3 | 12 | 32* | -9 | 6
CCOC(=O)N1CCC(NC(=O)CSCc2nc(-c3sccc3C)oc2C)CC1 | nt | -12 | 9 | -3 | 98* | 3
CCOc1cc(N2CCOCC2)c(OCC)cc1NC(=O)c1cc(-c2ccco2)nc2ccccc12 | 44* | -8 | -2 | nt | nt | 37
COc1ccc(CN2C(=O)[C@@H]3C(c4ccccc4Cl)=NO[C@@H]3C2=O)cc1 | 95 | 4 | 3 | 6 | -5 | -11
O=C1Cc2ccccc2C(=O)N1CCc1ccccc1 | nt | 59* | 9 | 5 | -7 | 10 | Redox H2O2 0p5DTT=>50;Redox H2O2 1DTT=>50
CCOc1ccc(NC(=O)c2oc3ccccc3c2NC(=O)C(C)C)cc1 | nt | 2 | -1 | 0 | -4 | -7
COc1cc2[nH]c(=O)n(CCCCCC(=O)N3CCN(c4ccccc4)CC3)c(=O)c2cc1OC | 85 | nt | 1 | nt | nt | nt
O=C(O)C1Nc2c(O)cccc2C2C=CCC12 (stereo unspecified) | 84 | 56* | -7 | 5 | -10 | 31 | Redox H2O2 0p5DTT=>50;Redox H2O2 1DTT=>50
Brc1ccc2[nH]ncc2c1 | 99 | -3 | 12 | 30* | -3 | 1
CC1(C)NC(=O)N(CC(O)COC2CCCCC2)C1=O (stereo unspecified) | 88 | 0 | 12 | 3 | -1 | 15
CCC1S/C(=C(\C#N)C(N)=O)N(c2ccc(F)cc2)C1=O (stereo unspecified) | 103 | 4 | 13 | 1 | -3 | -11
CCOC(=O)CS(=O)(=O)c1nc(-c2ccc(F)cc2)cc(C(F)(F)F)n1 | 26* | -2 | -2 | -4 | 3 | 15
Brc1ccc(OCCOCCN2CCOCC2)cc1 | 87 | -13 | 7 | 2 | -2 | -3
c1nc(NC2CCCCC2)c2[nH]cnc2n1 | 86 | -35 | 39* | 34* | 0 | -23
